Data: ChEMBL document CHEMBL3988442, “University of Dundee, Small-Polar-MMV Screening Library” (2021)
Out of some 53,000 compounds screened, about 900 (1.7%) showed an effect of 50% or more. For the sample, strong results were picked, then their nearest neighbours and some compounds at random.

test system: Mycobacterium tuberculosis; experiment: Cornell - Phenotypic assay to identify agents that inhibit growth of Mycobacterium tuberculosis; type: functional; design: scale not given: direction of the effect not stated beside the values; conditions: 10 mM as filed; unlikely as a test dose

Structure (SMILES)	Percent Effect [%]
CCCC(=O)N(CCCN1CCOCC1)c1nc2c(C)c(C)ccc2s1.Cl	69.7
CN1CCCC(c2cccc(-c3cccc(C(F)(F)F)c3)n2)C1 (centres undefined)	30.4
Cn1ccc(C(=O)Nc2nccn2Cc2ccccc2Cl)cc1=O	51.57
c1cncc(CNCCc2cccs2)c1	34.29
COCc1cc(CNCc2c(C)n(CC(N)=O)c3ccccc23)n[nH]1	35.48
CS(=O)(=O)CCn1ccc(NC(=O)Cc2c[nH]c3ccccc23)n1	31.98
COc1ccc(C(=O)N2CCCC(C)C2)cc1F (centres undefined)	-4.81
O=C(c1cnc(-c2cccs2)s1)N1CCCC(n2ccnc2)C1 (centres undefined)	6.926
CCOc1ccc(NC(=O)NCCCN(C)S(C)(=O)=O)cc1C	30.17
Cc1c[nH]c(CN(C)C(=O)[C@]23CNC[C@H]2CNC3)n1	-19.02
O=C(NC1CC1)C1(Cc2ccccc2-c2ccncc2)CCOCC1	-4.384
O=C(c1cc[nH]n1)N1CCc2c(nc(N3CCCCC3)[nH]c2=O)C1	11.2
Cc1cc(-n2cncn2)n2ncnc2n1	64.26
Cc1cccc(OC2CCN(C(=O)Cn3ccc4ccccc43)CC2)n1	59.2
CN1CCC(Nc2ccc(Cl)cc2OCC(F)(F)F)C1=O (centres undefined)	4.127
COC(=O)[C@H](CC(C)C)NC(=O)c1snnc1-c1ccc(OC)cc1	25.36
CNc1cc(-c2ccc(COCCN)cc2)c2cc[nH]c2n1	26.91
CC(C)c1ccc(C#N)c(N2CC(C)(C)[C@@](C)(O)C2)n1	23.89
CN1CCN(c2cc(N3CCCC3CO)ncn2)Cc2ccccc21 (centres undefined)	-16.34
CS(=O)(=O)CCn1ccc(NC(=O)Cc2ccccc2F)n1	11.43
Cl.Cl.O=C(CN1CCN(CC(O)C2CC2)CC1)NCc1ccc(F)cc1 (centres undefined)	12.18
Cc1cnc(CN(C)C2CCN(Cc3sc(C)nc3C)C2)o1 (centres undefined)	-24.44
CCOCC(=O)N1CCCn2c(nnc2Cn2cccc2)C1	-5.462
CN1C(=O)C2(CC(=O)Nc3[nH]ncc32)c2ccc(F)cc21 (centres undefined)	10.37
Cc1nc(N)ncc1C(=O)N1CCCC1(C)C(=O)N(C)C (centres undefined)	14.34

Structure (SMILES)	Percent Effect [%]
Cc1csc(CNc2nc3c(s2)c(C)nn3C)n1	21.44
CN1CCCC1CCNC(=O)c1ccccc1-n1cnc(CN)c1 (centres undefined)	-39.2
O=S(=O)(N1CCCCC1)N1CCC(Oc2cnccn2)CC1	20.22
Cc1nc(CN2CCO[C@@H]3CN(Cc4ccsc4)C[C@@H]3C2)cs1.O=C(O)C(F)(F)F.O=C(O)C(F)(F)F	22.49
CCOc1ccc(NC(=O)N2CCOC(C(N)=O)C2)cc1C (centres undefined)	-10.8
CCCN(CC1COc2ccccc2O1)C(=O)CCN1C(=O)CCC1=O (centres undefined)	17.77
COCCN1C(=O)C2(CCC(C(=O)Nc3cccc(C)c3)CC2)N=C1C (centres undefined)	23.11
O=C(O)C(F)(F)F.O=C(O)C(F)(F)F.c1cnc(N2CC3(CCN(Cc4cccnc4)C3)C2)nc1	-25.95
Cc1nc(N2CCCC2)nc2c1CCN(Cc1ccco1)CC2.O=C(O)C(F)(F)F	96.95
CC(C)CNC(=O)C[S+]([O-])Cc1csc(C2CCCCC2)n1 (centres undefined)	18.38
CC(C)C(=O)NCCCNC(=O)Nc1cc(-c2ccccc2)ns1	30.68
Nc1nonc1C(=O)N1Cc2ccccc2OC2(CCOCC2)C1	-22.02
Cc1noc(NC(=O)c2ccc(Br)o2)n1	16.32
CC(=O)N1CCN(c2cc(C)ncn2)CC(CO)C1 (centres undefined)	21.65
O=C(NCC(F)(F)F)c1coc(COc2cccc(F)c2)n1	71.66
CCC(C)NC(=O)Nc1cccc(OC)c1 (centres undefined)	-23.11
COC(=O)Cn1c(C)cc(=O)n2nc(-c3cccs3)nc12	-3.318
COCC(=O)NCc1ccc(-c2ccccc2C(=O)O)cn1	56.05
CCCn1cc(-c2cc(-c3ccoc3)c(C#N)c(N)n2)c(C)n1	46
CCNC(=O)c1cc2n(n1)CCCO2	-8.867
CC(=O)Nc1nc(C(=O)NCc2ccc(N3CCCCC3)cc2)cs1	-6.079
Cn1cccc1C(O)CNC(=O)c1ccc(C(F)(F)F)cc1 (centres undefined)	56.65
CC(C)(C)Oc1ccc(NCC(=O)NCc2ccco2)cc1	108
Cc1ccccc1CN1C[C@@H](C(=O)N2CCCCO2)C[C@H]2OCC[C@H]21.O=C(O)C(F)(F)F	19.61
